# Assay results: PubChem BioAssay (EPA / NIEHS)
# Inconclusive results are not listed. Active and inactive are the calls of the source. The calls were made as follows: active = hit-call score of the fitted dose curve at least 0.9, where 1 is the maximum; inconclusive = response in the unintended direction; inactive = score below 0.9.
# Columns and labels:
# [1] = TOX21_p53_BLA_p2_viability: Viability Assessment in the Tox21 HCT-116 p53 Agonism Beta-lactamase Assay, Phase 2 (AID 2283591);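 also: compound exposure lasted 16 h at 37 °C; actives lower the ATP signal meaning cytotoxicity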
# Method in brief: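 HCT116 p53-bla cells, 4000/well, dosed after 5 h plating (217-fold dilution of DMSO stocks) and incubated 16 h at 37C. Viability taken as cellular ATP by CellTiter-Glo luminescence after 30 min RT; signal loss marks cytotoxicity.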
# [2] = TOX21_p53_BLA_p3_viability: Viability Assessment in the Tox21 HCT-116 p53 Agonism Beta-lactamase Assay, Phase 3 (AID 2283593);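 also: cells exposed to compound for 16 h before reading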
# Method in brief: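 HCT116 cells, 4000/well, dosed 5 h after plating by pin transfer (217-fold dilution from DMSO stock) and incubated 16 h at 37C, 5% CO2. Viability read as ATP luminescence with CellTiter-Glo after 30 min at room temperature.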
# [3] = molecular target: Cellular tumor antigen p53 (Homo sapiens) (UniProt P04637); experiment: TOX21_p53_BLA_p3_ratio: Tox21 HCT-116 p53 Agonism Beta-lactamase Assay, Ratio, Phase 3 (AID 2283596)
# Method in brief: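 HCT116 p53-bla cells (4000/well) given compound in DMSO (217-fold dilution) after 5 h, incubated 16 h at 37C. CCF4-AM substrate 2 h at room temperature; 460/530 nm emission ratio, gain fitted against DMSO.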
# [4] = TOX21_p53_BLA_p4_viability: Viability Assessment in the Tox21 HCT-116 p53 Agonism Beta-lactamase Assay, Phase 4 (AID 2283597);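 also: hits lower the luminescence signal meaning cytotoxicity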
# Method in brief: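 Luminescent ATP readout (CellTiter-Glo, 30 min, room temperature) in the same wells as the p53 bla ratio. HCT116 cells were treated for 16 h at 37C with DMSO-dissolved compounds.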
# [5] = molecular target: Cellular tumor antigen p53 (Homo sapiens) (UniProt P04637); experiment: TOX21_p53_BLA_p5_ratio: Tox21 HCT-116 p53 Agonism Beta-lactamase Assay, Ratio, Phase 5 (AID 2283599)
# Method in brief: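 HCT-116 p53-bla cells (4000/well) plated 5 h, dosed with compound (217-fold DMSO dilution) for 16 h at 37 C; CCF4-AM substrate 2 h at room temperature. Activity is the 460/530 nm emission ratio (405 nm excitation), fitted in gain-of-signal direction versus DMSO.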
# [6] = TOX21_p53_BLA_p5_viability: Viability Assessment in the Tox21 HCT-116 p53 Agonism Beta-lactamase Assay, Phase 5 (AID 2283600)
# Method in brief: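 Seeded cells (4000/well) settle 5 h before compound addition. Plates then incubate 16 h at 37C, receive FRET substrate for 2 h, and finally CellTiter-Glo, with luminescence measured after a 30 min room-temperature incubation.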
# [7] = molecular target: Cellular tumor antigen p53 (Homo sapiens) (UniProt P04637); experiment: TOX21_p53_BLA_p4_ratio: Tox21 HCT-116 p53 Agonism Beta-lactamase Assay, Ratio, Phase 4 (AID 2283601)
# Method in brief: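 HCT-116 p53 beta-lactamase reporter cells (4000/well) preincubated 5 h, then compound (217-fold dilution of DMSO stock) for 16 h at 37C. CCF4-AM substrate added 2 h at room temperature; 460/530 nm emission ratio fitted upward versus DMSO.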
# [8] = molecular target: PGR (gene 5241) (UniProt P06401); experiment: TOX21_PR_BLA_Followup_Antagonist_ratio: Tox21 HEK293 Progesterone Receptor (PR) Antagonism Beta-lactamase Follow-Up Assay, Ratio (AID 2283934)
# Method in brief: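 HEK293T PR-UAS-bla, 2% CS-FBS; 6 hr plating, then cpd + R5020 (1 nM final), 16 hr 37C/5% CO2. B/G FRET substrate 2 h RT. Ratio ch2/ch1 vs DMSO; CellTiter-Glo viability multiplexed, autofluorescence checked.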
# [9] = TOX21_PR_BLA_Followup_Agonist_viability: Viability Assessment in the Tox21 HEK293 Progesterone Receptor (PR) Agonism Beta-lactamase Follow-Up Assay (AID 2283935);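 also: cells exposed to compound for 16 hr at 37 °C; signal loss means lower viability so actives are cytotoxic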
# Method in brief: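 HEK293T PR-UAS-bla, 3,000 cells/well, 2% CS-FBS; 6 hr pre-incubation; cpd in DMSO, 16 hr 37C; LiveBLAzer 2 hr RT, then CellTiter-Glo 30 min RT, luminescence. Decrease = lost viability.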
# [10] = TOX21_PR_BLA_Followup_Antagonist_viability: Viability Assessment in the Tox21 HEK293 Progesterone Receptor (PR) Antagonism Beta-lactamase Follow-Up Assay (AID 2283936);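 also: hits lower the luminescence signal meaning cytotoxicity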
# Method in brief: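 PR-UAS-bla HEK293T cells (3,000/well, 2% charcoal-stripped FBS) given compound plus R5020 agonist, 16 h at 37C. CellTiter-Glo added after bla read, 30 min at room temperature; luminescence loss indicates cytotoxicity.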
# [11] = molecular target: PGR (gene 5241) (UniProt P06401); experiment: TOX21_PR_LUC_Followup_Antagonist: Tox21 HEK293 Progesterone Receptor (PR) Antagonism Luciferase Follow-Up Assay (AID 2283938);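 also: curve fitted upward as signal gain over DMSO baseline despite antagonist label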
# Method in brief: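 Luciferase reporter in HEK293-PR-A-luc cells: 16 h compound treatment at 37C, ONE-Glo luminescence detection, DMSO as negative control and baseline.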
# [12] = TOX21_PR_LUC_Followup_Antagonist_viability: Viability Assessment in the Tox21 HEK293 Progesterone Receptor (PR) Antagonism Luciferase Follow-Up Assay (AID 2283940)
# Method in brief: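 Multiplexed viability counter-screen: after 5 days in charcoal-stripped-FBS medium, HEK293-PR-A-luc cells are plated, pinned with DMSO-dissolved compounds for 16 h at 37C, and ATP content is quantified luminescently via CellTiter-Glo.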
# [13] = TOX21_PR_LUC_Followup_Agonist_viability: Viability Assessment in the Tox21 HEK293 Progesterone Receptor (PR) Agonism Luciferase Follow-Up Assay (AID 2283941);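 also: loss of signal means cytotoxicity so actives lower viability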
# Method in brief: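 Cells were kept 5 days in charcoal-stripped serum medium before plating HEK293-PR-A-luc at 3,000 cells/well. After 5 h they received DMSO-dissolved compound and incubated 16 h at 37C. Viability was taken from CellTiter-Glo ATP luminescence.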
# Sequence of Cellular tumor antigen p53 (Homo sapiens) (P04637 whole entry, looked up): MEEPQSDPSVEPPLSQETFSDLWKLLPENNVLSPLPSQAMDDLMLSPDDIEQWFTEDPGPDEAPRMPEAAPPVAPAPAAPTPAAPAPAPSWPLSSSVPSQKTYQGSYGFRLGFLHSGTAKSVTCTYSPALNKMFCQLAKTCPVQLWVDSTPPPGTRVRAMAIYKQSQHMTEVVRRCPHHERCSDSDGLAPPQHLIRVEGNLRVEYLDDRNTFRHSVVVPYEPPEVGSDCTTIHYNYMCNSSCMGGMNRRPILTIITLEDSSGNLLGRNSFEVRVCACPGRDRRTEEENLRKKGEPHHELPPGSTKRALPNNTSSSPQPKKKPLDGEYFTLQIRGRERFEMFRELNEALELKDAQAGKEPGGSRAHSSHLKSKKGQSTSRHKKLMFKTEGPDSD
# Sequence of PGR (gene 5241) (P06401 whole entry, looked up): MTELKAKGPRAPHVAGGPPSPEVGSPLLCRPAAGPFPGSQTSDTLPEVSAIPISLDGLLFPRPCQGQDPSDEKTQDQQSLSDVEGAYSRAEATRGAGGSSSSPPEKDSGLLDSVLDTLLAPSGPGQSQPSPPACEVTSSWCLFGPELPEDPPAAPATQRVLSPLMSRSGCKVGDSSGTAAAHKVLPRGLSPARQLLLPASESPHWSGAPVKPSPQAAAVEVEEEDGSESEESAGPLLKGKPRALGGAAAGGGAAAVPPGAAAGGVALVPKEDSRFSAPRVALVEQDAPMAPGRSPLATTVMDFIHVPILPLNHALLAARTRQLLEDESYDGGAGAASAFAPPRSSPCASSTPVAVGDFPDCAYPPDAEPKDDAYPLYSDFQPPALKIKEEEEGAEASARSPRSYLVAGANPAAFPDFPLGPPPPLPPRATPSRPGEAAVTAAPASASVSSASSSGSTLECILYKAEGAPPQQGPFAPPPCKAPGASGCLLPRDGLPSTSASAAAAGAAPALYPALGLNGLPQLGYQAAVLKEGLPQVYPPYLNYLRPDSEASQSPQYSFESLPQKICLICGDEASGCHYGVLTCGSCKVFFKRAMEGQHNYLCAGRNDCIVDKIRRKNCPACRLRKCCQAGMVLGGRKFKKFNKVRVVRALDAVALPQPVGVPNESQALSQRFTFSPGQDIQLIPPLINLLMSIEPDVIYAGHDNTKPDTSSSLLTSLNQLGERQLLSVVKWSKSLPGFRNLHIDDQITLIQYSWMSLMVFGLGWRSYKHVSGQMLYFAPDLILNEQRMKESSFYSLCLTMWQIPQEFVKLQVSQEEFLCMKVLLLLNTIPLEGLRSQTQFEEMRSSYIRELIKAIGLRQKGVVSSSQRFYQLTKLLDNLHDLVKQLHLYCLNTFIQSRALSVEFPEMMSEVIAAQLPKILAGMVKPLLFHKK
smiles,measurement,setting,value
CC(C(=O)O)c1cccc(C(=O)c2ccccc2)c1 (configuration not stated),outcome,[1],inactive
same,outcome,[2],inactive
same,outcome,[3],inactive
same,outcome,[4],inactive
same,outcome,[5],inactive
same,outcome,[6],inactive
same,outcome,[7],inactive
C=CC1=C(C(=O)O)N2C(=O)[C@@H](NC(=O)/C(=N\O)c3csc(N)n3)[C@H]2SC1 (stereo in doubt),outcome,[1],inactive
same,outcome,[2],inactive
same,outcome,[3],inactive
same,outcome,[4],inactive
same,outcome,[5],inactive
same,outcome,[6],inactive
same,outcome,[7],inactive
CC1CCCNC1 (configuration not stated),outcome,[1],inactive
same,outcome,[2],inactive
same,outcome,[3],inactive
same,outcome,[4],inactive
same,outcome,[5],inactive
same,outcome,[6],inactive
same,outcome,[7],inactive
COc1ccc(OC)c(NC(=O)CC(C)=O)c1,outcome,[1],inactive
same,outcome,[2],inactive
same,outcome,[3],inactive
same,outcome,[4],inactive
same,outcome,[5],inactive
same,outcome,[6],inactive
same,outcome,[7],inactive
CC(C)(C)NCC(O)COc1ccc(NC(=O)NC2CCCCC2)cc1 (configuration not stated),outcome,[1],inactive
same,outcome,[2],inactive
same,outcome,[3],inactive
same,outcome,[4],inactive
same,outcome,[6],inactive
CCOC(=O)Cc1ccc(-c2ccccc2)cc1,outcome,[1],inactive
same,outcome,[2],inactive
same,outcome,[3],inactive
same,outcome,[4],inactive
same,outcome,[6],inactive
COCCOC(=O)C1=C(C)NC(C)=C(C(=O)OC(C)C)C1c1cccc([N+](=O)[O-])c1 (configuration not stated),outcome,[1],inactive
same,outcome,[2],inactive
same,outcome,[3],inactive
same,outcome,[4],inactive
same,outcome,[5],inactive
same,AC50,[8],23 µM (active)
same,outcome,[9],inactive
same,outcome,[10],inactive
same,AC50,[11],26.4 µM (active)
same,outcome,[12],inactive
same,outcome,[13],inactive
CC1CC(=O)NN=C1c1ccc(NCC(C)(C)NCC(O)COc2cc(Cl)ccc2C#N)cc1 (configuration not stated),outcome,[1],inactive
same,outcome,[2],inactive
same,outcome,[3],inactive
same,outcome,[4],inactive
same,outcome,[7],inactive
OC(CCN1CCCCC1)(c1ccccc1)C1CC2C=CC1C2 (configuration not stated),outcome,[1],inactive
same,outcome,[2],inactive
same,outcome,[3],inactive
same,outcome,[4],inactive
same,outcome,[6],inactive
CC(CCl)OC(C)CCl (configuration not stated),outcome,[1],inactive
same,outcome,[2],inactive
same,outcome,[3],inactive
same,outcome,[4],inactive
same,outcome,[5],inactive
same,outcome,[7],inactive
CNC(=O)CN(CCN(CCN(CC(=O)[O-])CC(=O)NC)CC(=O)[O-])CC(=O)[O-].O.[Gd+3],outcome,[1],inactive
same,outcome,[2],inactive
same,outcome,[3],inactive
same,outcome,[4],inactive
same,outcome,[6],inactive
same,outcome,[7],inactive
NC1CCN(c2cccc(Cl)n2)CC1,outcome,[1],inactive
same,outcome,[2],inactive
same,outcome,[3],inactive
same,outcome,[5],inactive
same,outcome,[6],inactive
same,outcome,[7],inactive
CO[C@H]1C[C@H](O[C@H]2[C@H](C)[C@@H](O[C@@H]3O[C@H](C)C[C@H](N(C)C)[C@H]3OC(C)=O)[C@@H](C)C[C@]3(CO3)C(=O)[C@H](C)[C@@H](OC(C)=O)[C@@H](C)[C@@H](C)OC(=O)[C@@H]2C)O[C@@H](C)[C@@H]1OC(C)=O,outcome,[1],inactive
same,outcome,[2],inactive
same,outcome,[3],inactive
same,outcome,[5],inactive
same,outcome,[6],inactive
